Over roughly 16,000 sequences, “e-score” has its median near -0.044; the highest 2% begin near 0.38. This is one part of a sample in which the highest values are shown more often than they occur.

The target in this experiment is T1, GST-NbGlk1(82-244) (Nicotiana benthamiana).
T1 chain: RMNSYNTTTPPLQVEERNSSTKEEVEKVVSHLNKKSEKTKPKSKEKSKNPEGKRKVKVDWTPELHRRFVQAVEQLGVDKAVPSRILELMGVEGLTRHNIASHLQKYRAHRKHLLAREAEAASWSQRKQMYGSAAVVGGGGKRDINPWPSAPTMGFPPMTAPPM
Briefly: protein-binding microarray; NbGlk1 is a Golden2-like transcription factor of Nicotiana benthamiana; high values mean tight binding. Conditions: protein: recombinant; tags: GST (pTH6838); dsDNA, one strand shown.
AAGCGAAT: the binding signal is 0.291 ± 0.0479 E-score. Turning to ATCGGCAA, the binding signal came to 0.216 ± 0.00468 E-score. AATCTACG: the binding signal was determined as 0.38 ± 0.0162 E-score. ATCTCTGA: the binding signal came to 0.269 ± 0.143 E-score. For the sequence ACTGGAAT, the binding signal is 0.256 ± 0.0159 E-score. On to ATCCGGAC, for which the binding signal turned out to be 0.272 ± 0.0502 E-score. As for ATGGTAAT, the binding signal was determined as 0.305 ± 0.00923 E-score. As to AATCGCGT, the binding signal amounted to 0.352 ± 0.0711 E-score. The result for ATTGTGTG reads 0.203 ± 0.0438 E-score; that for ATCTCGAA, 0.367 ± 0.06 E-score.

In the case of ATCCCACA, the binding signal worked out at 0.234 ± 0.0752 E-score. Turning to AAAGAAAT, the binding signal was 0.26 ± 0.02 E-score.

For AGCTAGAT, the binding signal turned out to be 0.216 ± 0.00676 E-score. With ATAGAGAA the figure was 0.231 ± 0.0678 E-score. For the sequence ACATATCT, the binding signal is 0.344 ± 0.0128 E-score. The result for ATCCACCC reads 0.255 ± 0.0461 E-score; that for ATTCTCGC, 0.232 ± 0.00302 E-score.

Consider ATATTGAT, for which the binding signal came out at 0.248 ± 0.0795 E-score. AATCCACA: the binding signal worked out at 0.419 ± 0.00571 E-score.

Turning to ATATCTAA, the binding signal turned out to be 0.417 ± 0.0517 E-score. Take ATCCAAAC: the binding signal came to 0.241 ± 0.133 E-score. Take AATCATGT: the binding signal stood at 0.304 ± 0.0651 E-score. With ATATCACC the figure was 0.277 ± 0.0211 E-score. As for ATATAGAA, the binding signal is 0.254 ± 0.0436 E-score. Consider AATATCGT, for which the binding signal amounted to 0.322 ± 0.0372 E-score. Turning to AGAATCGC, the binding signal came out at 0.377 ± 0.00979 E-score.

For AATCAGGT, the binding signal is 0.32 ± 0.0381 E-score. Turning to ATATTCAC, the binding signal was found to be 0.208 ± 0.132 E-score.

For the sequence ATCGGATC, the binding signal worked out at 0.275 ± 0.0422 E-score.

Take ATCGCGAA: the binding signal is 0.323 ± 0.0256 E-score. Regarding AGATACGC, the binding signal was 0.422 ± 0.0238 E-score. As for AAAATCTG, the binding signal worked out at 0.478 ± 0.0028 E-score.

ACAAGGAT: the binding signal is 0.227 ± 0.00244 E-score. With ATCGTAAA the figure was 0.239 ± 0.0266 E-score; with AATGATAT, 0.224 ± 0.0384 E-score.

With ACTGAAAT, the binding signal was 0.278 ± 0.0182 E-score. Take ATTTCAAG: the binding signal came out at 0.23 ± 0.00665 E-score. Take AATATTCG: the binding signal is 0.258 ± 0.049 E-score. As to ATTACGGC, the binding signal was 0.278 ± 0.0482 E-score. For the sequence AATTTATA, the binding signal was determined as 0.264 ± 0.104 E-score.

On to AGAGGAAT, for which the binding signal was found to be 0.21 ± 0.0368 E-score. With AGGATCCG, the binding signal was determined as 0.26 ± 0.0521 E-score.

In the case of AACGTATC, the binding signal is 0.322 ± 0.0281 E-score.

ATCCACAT: the binding signal is 0.256 ± 0.0906 E-score. For the sequence ATTTCGCA, the binding signal turned out to be 0.279 ± 0.0966 E-score. With ATATCATA the figure was 0.307 ± 0.0181 E-score. Take ATATATGG: the binding signal stood at 0.224 ± 0.0844 E-score. In the case of ATTACTTA, the binding signal was found to be 0.22 ± 0.00767 E-score.

Turning to ATGAAAAT, the binding signal was determined as 0.321 ± 0.0714 E-score. For the sequence AGATTTCA, the binding signal was 0.467 ± 0.0101 E-score. As to CAAATTTC, the binding signal was 0.232 ± 0.00396 E-score. As for AAGCAATC, the binding signal was 0.386 ± 0.0251 E-score. The result for AAGCATAT reads 0.213 ± 0.0284 E-score; that for AAATCTAA, 0.4499 ± 0.000584 E-score; that for ATATCCTA, 0.416 ± 0.0447 E-score. The result for AAATCCCC reads 0.368 ± 0.0151 E-score; that for ATTATCTA, 0.201 ± 0.0162 E-score; that for AATCCCTG, 0.283 ± 0.0408 E-score. ATTACCGC: the binding signal came out at 0.289 ± 0.0145 E-score. AGAATCCG: the binding signal worked out at 0.4779 ± 0.0039 E-score. Take AGAGATTG: the binding signal was 0.325 ± 0.048 E-score. ATCTCCTG: the binding signal was 0.3116 ± 0.00208 E-score. With AGATATCA the figure was 0.434 ± 0.0219 E-score; with ACGGATTG, 0.277 ± 0.0929 E-score. On to ATACTCAT, for which the binding signal turned out to be 0.264 ± 0.0418 E-score. With ATATTTTC the figure was 0.363 ± 0.0153 E-score; with AATATTCC, 0.341 ± 0.0191 E-score. Consider AGATCCAA, for which the binding signal was found to be 0.262 ± 0.127 E-score. ATATCCCG: the binding signal was found to be 0.317 ± 0.0686 E-score.

For the sequence AGATTGCC, the binding signal was found to be 0.4477 ± 0.0014 E-score. Regarding ACGATCTC, the binding signal came out at 0.295 ± 0.0231 E-score. For AGTATCTG, the binding signal stood at 0.339 ± 0.041 E-score.

For the sequence AATCTAGT, the binding signal is 0.421 ± 0.0336 E-score. As for ATGATATG, the binding signal worked out at 0.251 ± 0.0218 E-score. The result for ATTCTGTA reads 0.271 ± 0.104 E-score.

ATCCTGCA: the binding signal stood at 0.261 ± 0.126 E-score. AAGCAAAT: the binding signal was 0.207 ± 0.0438 E-score. As to AATCGAGA, the binding signal is 0.293 ± 0.0295 E-score.

As to AAATCTGT, the binding signal is 0.446 ± 0.00579 E-score.

Consider AAGGGATT, for which the binding signal stood at 0.3179 ± 0.00237 E-score. ATTGCACG: the binding signal came to 0.251 ± 0.046 E-score.

For the sequence ATTCCATA, the binding signal stood at 0.257 ± 0.00403 E-score.

On to AAAGTGAT, for which the binding signal was found to be 0.217 ± 0.169 E-score.

Turning to AAATCGAA, the binding signal was 0.329 ± 0.0505 E-score. On to AAGAGATA, for which the binding signal was found to be 0.309 ± 0.0135 E-score. AGAATCTG: the binding signal came to 0.4793 ± 0.00413 E-score.

(Values after paper PMC5836133, “The intracellular immune receptor Rx1 regulates the DNA-binding activity of a Golden2-like transcription factor”.)
